According to ChEMBL document CHEMBL3988442, “University of Dundee, Small-Polar-MMV Screening Library” (2021):
For some of these results: Measured potencies and affinities stand elsewhere.

Columns and labels:
Set-up in all cases: scale not given: direction of the effect not stated beside the values
[1] = target: Protein translocase subunit SecA (Escherichia coli (strain K12)) (UniProt P10408); assay: Assay to Identify E. coli SecA ATPase Inhibitors; assay type: functional; details: 30 µM
[2] = target: T1, Ubiquitin-activating enzyme e1, putative (Leishmania donovani (strain BPK282A1)) (UniProt E9BSI1); assay: Leishmania donovani Ubiquitin Activating Enzyme (LdE1); assay type: functional; details: 30 µM
T1 sequence (whole entry): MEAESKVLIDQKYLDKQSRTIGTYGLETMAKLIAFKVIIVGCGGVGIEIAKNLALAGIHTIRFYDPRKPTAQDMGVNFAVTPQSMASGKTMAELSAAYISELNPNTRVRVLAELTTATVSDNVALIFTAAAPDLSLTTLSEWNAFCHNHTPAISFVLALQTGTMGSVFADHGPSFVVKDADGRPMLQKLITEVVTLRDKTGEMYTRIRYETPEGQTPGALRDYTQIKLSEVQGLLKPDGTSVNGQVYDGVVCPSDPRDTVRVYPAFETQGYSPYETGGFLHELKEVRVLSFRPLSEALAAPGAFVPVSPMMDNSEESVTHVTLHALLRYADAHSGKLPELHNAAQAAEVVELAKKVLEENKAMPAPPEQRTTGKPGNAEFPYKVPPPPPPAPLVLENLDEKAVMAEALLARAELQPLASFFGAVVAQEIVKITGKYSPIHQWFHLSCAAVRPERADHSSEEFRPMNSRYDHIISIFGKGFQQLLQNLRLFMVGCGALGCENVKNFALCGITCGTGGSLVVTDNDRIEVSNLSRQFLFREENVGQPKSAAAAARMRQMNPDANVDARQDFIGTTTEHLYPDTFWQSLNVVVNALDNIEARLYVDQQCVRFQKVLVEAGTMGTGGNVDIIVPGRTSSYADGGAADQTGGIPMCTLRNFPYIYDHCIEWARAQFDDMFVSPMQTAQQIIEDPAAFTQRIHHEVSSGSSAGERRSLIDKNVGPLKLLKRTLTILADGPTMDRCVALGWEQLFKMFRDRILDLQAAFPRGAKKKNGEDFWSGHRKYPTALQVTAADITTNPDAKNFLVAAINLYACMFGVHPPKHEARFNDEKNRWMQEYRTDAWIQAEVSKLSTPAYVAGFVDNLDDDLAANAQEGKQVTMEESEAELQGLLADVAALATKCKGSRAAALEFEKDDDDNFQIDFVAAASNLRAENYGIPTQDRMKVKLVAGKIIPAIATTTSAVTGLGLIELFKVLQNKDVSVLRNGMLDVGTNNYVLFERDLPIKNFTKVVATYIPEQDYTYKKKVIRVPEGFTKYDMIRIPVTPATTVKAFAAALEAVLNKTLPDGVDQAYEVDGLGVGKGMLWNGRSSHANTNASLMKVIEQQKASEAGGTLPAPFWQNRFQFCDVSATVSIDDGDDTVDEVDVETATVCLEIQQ

[3] = target: AMP-activated protein kinase, AMPK (Homo sapiens) (UniProt P54646+O43741+P54619+Q9UGJ0+Q9Y478+Q13131+Q9UGI9); assay: AMP-dependent Kinase enzyme assay. An in vitro enzyme assay that detects ADP turnover that is directly proportional to AMPK activity. This uses naive AMPK that is activated during the assay with MK-8722; assay type: functional; details: 30 µM
[4] = target: Sialic acid-binding Ig-like lectin 9 (Homo sapiens) (UniProt Q9Y336); assay: Hs-Siglec9 ALPHAscreen SOP 20170721; details: 10 µM
Sialic acid-binding Ig-like lectin 9 (Homo sapiens), sequence (Q9Y336 whole entry): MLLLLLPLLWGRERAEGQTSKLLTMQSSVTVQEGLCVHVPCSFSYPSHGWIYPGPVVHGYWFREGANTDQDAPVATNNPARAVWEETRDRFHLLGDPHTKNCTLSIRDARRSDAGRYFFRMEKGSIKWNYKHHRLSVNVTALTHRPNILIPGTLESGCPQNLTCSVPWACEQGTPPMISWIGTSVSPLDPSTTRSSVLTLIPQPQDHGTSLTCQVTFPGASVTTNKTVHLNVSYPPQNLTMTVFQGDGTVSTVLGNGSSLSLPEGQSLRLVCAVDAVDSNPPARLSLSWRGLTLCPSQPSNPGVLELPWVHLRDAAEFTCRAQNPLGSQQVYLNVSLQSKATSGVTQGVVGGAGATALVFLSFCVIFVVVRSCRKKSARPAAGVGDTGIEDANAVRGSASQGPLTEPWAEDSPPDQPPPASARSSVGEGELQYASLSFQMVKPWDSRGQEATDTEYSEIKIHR

Trypanosoma cruzi = assay: Trypanosoma cruzi phosphomannomutase and mannose-1-phosphate guanylyltransferase assay; assay type: functional; details: 10 µM
[5] = target: T2, Arginase-2, mitochondrial (Homo sapiens) (UniProt P78540); assay: in vitro enzyme assay to detect the production of urea directly proportional to the activity of Arginase II; assay type: functional; details: 33.3 µM; also: in the data most compounds retested in dose-response had high values
T2 sequence (whole entry): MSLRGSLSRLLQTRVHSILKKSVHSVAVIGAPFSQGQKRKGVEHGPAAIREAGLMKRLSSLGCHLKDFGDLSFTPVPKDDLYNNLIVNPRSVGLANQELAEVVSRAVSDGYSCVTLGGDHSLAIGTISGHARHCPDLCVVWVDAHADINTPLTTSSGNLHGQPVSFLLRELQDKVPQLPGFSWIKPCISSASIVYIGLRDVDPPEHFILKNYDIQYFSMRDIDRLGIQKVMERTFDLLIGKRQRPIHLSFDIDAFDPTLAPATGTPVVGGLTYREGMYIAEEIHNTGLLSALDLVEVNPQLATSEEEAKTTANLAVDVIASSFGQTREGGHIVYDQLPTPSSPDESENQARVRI

[6] = target: T3, Proteasome subunit beta (Trypanosoma cruzi) (UniProt O96673); assay: Trypanosoma cruzi proteasome chymotrypsin-like activity (TcProtChymo) assay.; also: in the data most compounds retested in dose-response had high values; assay type: functional; details: 9.37 µM
T3 sequence (whole entry): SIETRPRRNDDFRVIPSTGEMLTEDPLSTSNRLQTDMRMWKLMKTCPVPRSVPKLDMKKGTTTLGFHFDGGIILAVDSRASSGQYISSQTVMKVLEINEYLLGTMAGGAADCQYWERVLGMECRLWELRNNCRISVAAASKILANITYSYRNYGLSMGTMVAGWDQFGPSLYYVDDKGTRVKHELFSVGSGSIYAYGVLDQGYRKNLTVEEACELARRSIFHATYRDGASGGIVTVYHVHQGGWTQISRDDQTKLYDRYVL

Homo sapiens = species on record: Homo sapiens; assay: To identify inhibition of the IFN signalling (Jak-Stat) pathway via expression of an eGFP reporter gene under the control of an IFN-stimulated response element (ISRE) containing MxA promoter.; assay type: functional; details: 30 µM
[7] = target: T4, Tyrosyl-tRNA synthetase, putative (Trypanosoma cruzi (strain CL Brener)) (UniProt Q4DSP6); assay: Trypanosoma cruzi tyrosyl tRNA synthetase (TcYRS) _High Tyrosine SOP; assay type: functional; details: 30 µM; also: in the data most compounds retested in dose-response had high values
T4 sequence (whole entry): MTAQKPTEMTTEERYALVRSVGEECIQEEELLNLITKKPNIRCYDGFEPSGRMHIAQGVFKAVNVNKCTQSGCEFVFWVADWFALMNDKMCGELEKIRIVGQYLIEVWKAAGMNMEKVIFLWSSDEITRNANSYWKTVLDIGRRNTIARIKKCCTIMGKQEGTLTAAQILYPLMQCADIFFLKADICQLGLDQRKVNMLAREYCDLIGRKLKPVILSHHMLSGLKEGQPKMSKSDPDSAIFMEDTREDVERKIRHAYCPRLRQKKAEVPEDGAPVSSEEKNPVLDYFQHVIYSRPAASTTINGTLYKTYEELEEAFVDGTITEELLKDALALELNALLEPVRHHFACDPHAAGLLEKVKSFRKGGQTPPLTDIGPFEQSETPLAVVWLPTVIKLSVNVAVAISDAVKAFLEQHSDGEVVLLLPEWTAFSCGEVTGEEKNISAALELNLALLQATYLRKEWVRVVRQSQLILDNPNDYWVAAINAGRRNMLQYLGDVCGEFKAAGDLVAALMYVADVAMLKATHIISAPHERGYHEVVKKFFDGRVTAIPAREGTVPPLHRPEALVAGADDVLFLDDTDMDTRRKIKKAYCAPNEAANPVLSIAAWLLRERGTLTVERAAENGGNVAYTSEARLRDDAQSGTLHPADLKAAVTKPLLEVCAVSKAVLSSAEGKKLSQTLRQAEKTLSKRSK

[8] = target: T4, Tyrosyl-tRNA synthetase, putative (Trypanosoma cruzi (strain CL Brener)); assay: Trypanosoma cruzi tyrosyl tRNA synthetase (TcYRS) SOP; assay type: functional; details: 30 µM
[9] = target: Chromo domain-containing protein 1 (Saccharomyces cerevisiae (strain ATCC 204508 / S288c) (Baker's yeast)) (UniProt P32657); assay: ScCHD-1 Enzyme Inhibition Assay; assay type: functional; details: 30 µM; also: in the data most compounds retested in dose-response had high values
Chromo domain-containing protein 1 (Saccharomyces cerevisiae (strain ATCC 204508 / S288c) (Baker's yeast)), sequence (P32657 whole entry, the tested form may be a part): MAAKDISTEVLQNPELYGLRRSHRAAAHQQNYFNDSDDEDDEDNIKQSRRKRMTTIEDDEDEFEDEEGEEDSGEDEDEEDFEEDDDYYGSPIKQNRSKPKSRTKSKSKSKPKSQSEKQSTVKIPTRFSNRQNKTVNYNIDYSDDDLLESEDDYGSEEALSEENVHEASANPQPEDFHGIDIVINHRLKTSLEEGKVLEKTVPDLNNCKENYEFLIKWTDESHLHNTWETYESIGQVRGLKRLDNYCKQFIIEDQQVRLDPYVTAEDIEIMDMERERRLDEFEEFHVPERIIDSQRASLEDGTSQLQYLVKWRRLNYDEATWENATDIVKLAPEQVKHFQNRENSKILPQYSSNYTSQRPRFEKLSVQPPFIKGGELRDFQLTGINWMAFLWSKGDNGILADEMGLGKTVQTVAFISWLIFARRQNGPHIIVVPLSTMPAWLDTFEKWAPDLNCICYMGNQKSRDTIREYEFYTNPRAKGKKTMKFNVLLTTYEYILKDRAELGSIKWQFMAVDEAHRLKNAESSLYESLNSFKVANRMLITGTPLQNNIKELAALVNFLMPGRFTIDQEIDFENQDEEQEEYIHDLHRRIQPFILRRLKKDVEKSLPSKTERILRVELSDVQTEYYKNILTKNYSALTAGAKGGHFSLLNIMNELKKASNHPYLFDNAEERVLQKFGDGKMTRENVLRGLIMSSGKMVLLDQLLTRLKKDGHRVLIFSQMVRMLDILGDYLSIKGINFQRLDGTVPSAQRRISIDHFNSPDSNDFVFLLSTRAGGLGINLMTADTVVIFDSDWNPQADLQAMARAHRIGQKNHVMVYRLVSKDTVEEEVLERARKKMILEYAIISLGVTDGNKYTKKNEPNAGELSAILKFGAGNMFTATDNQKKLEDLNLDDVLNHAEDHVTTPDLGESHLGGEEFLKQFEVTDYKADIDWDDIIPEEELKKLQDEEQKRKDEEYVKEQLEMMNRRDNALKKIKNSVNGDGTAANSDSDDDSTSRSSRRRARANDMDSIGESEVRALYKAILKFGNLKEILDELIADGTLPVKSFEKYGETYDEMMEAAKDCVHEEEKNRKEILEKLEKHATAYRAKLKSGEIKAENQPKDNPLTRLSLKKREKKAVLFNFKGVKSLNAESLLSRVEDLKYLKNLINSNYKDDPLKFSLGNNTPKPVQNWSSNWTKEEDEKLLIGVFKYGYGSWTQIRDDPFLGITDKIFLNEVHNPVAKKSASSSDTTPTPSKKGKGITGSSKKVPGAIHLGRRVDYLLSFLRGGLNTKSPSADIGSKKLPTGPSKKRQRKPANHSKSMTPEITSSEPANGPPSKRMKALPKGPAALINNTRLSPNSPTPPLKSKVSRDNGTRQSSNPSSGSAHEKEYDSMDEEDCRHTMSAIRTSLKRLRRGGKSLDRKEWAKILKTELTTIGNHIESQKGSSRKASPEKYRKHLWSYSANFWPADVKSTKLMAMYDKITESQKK

Protein translocase subunit SecA (Escherichia coli (strain K12)), sequence (P10408 whole entry): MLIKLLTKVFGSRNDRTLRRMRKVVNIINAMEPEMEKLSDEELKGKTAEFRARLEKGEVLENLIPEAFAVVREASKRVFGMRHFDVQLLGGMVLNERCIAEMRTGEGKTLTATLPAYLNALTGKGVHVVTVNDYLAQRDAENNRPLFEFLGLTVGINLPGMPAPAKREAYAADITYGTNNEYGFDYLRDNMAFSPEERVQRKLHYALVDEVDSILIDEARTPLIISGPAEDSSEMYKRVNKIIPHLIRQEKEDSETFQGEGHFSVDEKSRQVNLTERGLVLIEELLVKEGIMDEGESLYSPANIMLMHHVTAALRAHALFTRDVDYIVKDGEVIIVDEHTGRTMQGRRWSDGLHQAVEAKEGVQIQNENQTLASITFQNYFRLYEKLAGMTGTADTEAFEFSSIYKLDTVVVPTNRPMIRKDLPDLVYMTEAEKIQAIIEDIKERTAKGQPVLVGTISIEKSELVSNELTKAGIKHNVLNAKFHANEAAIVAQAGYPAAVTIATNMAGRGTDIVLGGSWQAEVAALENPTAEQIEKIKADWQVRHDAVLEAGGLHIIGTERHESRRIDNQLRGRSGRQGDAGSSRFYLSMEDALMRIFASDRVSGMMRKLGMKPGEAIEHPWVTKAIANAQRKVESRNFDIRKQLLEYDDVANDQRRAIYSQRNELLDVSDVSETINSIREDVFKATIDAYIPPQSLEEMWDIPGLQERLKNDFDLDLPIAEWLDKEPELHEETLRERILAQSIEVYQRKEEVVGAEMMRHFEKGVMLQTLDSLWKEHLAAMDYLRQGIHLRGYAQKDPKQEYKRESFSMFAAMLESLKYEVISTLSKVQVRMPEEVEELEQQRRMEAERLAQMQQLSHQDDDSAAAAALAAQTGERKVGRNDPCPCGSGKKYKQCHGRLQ

Row | Compound | Percent Effect [1] [%] | Percent Effect [2] [%] | Percent Effect [3] [%] | Percent Effect [4] [%] | Percent Effect (Trypanosoma cruzi) [%] | Percent Effect [5] [%] | Percent Effect [6] [%] | Percent Effect (Homo sapiens) [%] | Percent Effect [7] [%] | Percent Effect [8] [%] | Percent Effect [9] [%]
1 | O=C(CN1CCCC(Cn2cncn2)C1)NCc1ccco1 (stereo unspecified) | -2.6 | 0 | -4.08 | -5 | -8.12 | 8.27 | 7.87 | 6.12 | 1.48 | -1.24 | 4.31
2 | CCn1ccnc1CN1CCN(Cc2ccc(C#N)cc2)CC1 | -5.95 | 21.1 | -10.9 | -5.15 | 9.96 | -4.6 | 15.9 | 19.8 | 3.43 | 19.5 | -11.6
3 | COc1cccc(CN(C)C(=O)CCC(=O)c2ccc(Cl)cc2)c1OC | -3.29 | -5.48 | -3.03 | 3.31 | -0.992 | -7.58 | 6.59 | 17 | 1.04 | 8.64 | -4.85
4 | CC(c1nc(C(C)(C)C)no1)N1CCN(CC(=O)N2CCOCC2)CC1 (stereo unspecified) | -3.63 | 0 | 1.02 | 12.9 | -1.66 | -1.18 | 10.1 | 0.488 | 2.13 | 2.6 | 1.93
5 | O=C(NC1CCN(c2snc3ccccc23)CC1)C1CCC1 | -4.68 | 16.5 | -3.67 | 3.44 | -1.74 | -1.07 | 9.43 | 21.9 | 4.17 | 20.2 | -33
6 | Cc1ccc(SCC(=O)NS(=O)(=O)c2ccc3c(c2)OCCO3)cc1 | -2.38 | -10.5 | 2.56 | -1.45 | 5.45 | -2.68 | 15 | 3.33 | -6.37 | -7.32 | -0.431
7 | Cc1cccnc1NC(=O)C1CCCN1Cc1ccccc1 (stereo unspecified) | -3.6 | 2.67 | -2.13 | -2.53 | -9.06 | -3.12 | 21.3 | 16.8 | 0.546 | -1.24 | -9.24
8 | CN(C)C(=O)CN1CCCCC1c1nc(N)ncc1-c1ccccc1 (stereo unspecified) | -1.46 | 2.67 | 10.4 | 1.52 | -2.95 | 2.1 | 2.56 | -0.722 | 4.25 | 6.41 | -5.48
9 | c1ncn(CC2CN(CC3CCCC3)CCO2)n1 (stereo unspecified) | -3.42 | 11.4 | -1.94 | -0.971 | -1.54 | 6.24 | 11.8 | 10.9 | 0 | 7.59 | -14
10 | CNC(=O)NC(=O)Cn1cc(-c2ccccc2)cn1 | -4.72 | 6.33 | 12.6 | 5.24 | -5.03 | -1.07 | 8.23 | 17.1 | 2.08 | 10.1 | -4.57
11 | O=C(NCCNc1ncccn1)C1CCN(c2ncccn2)CC1 | -4.14 | 10.8 | -3.16 | 5.87 | 7.71 | -4.62 | 5.57 | 26.3 | -10.9 | 13.4 | 1.05
